Mcl1-Noxa inh: Mcl-1/Noxa interaction inhibition; Q07820; TR-FRET Mcl-1/Noxa peptide binding, 2 h; AID 1022; 220,000 tested, 1.5% active; inhibition, % at 21.7 µM;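 active = compounds that cut the protein-peptide binding signal by more than 50% relative to plate controls in a single-dose test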;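 note: His-tagged Mcl-1 with rhodamine Noxa BH3 peptide and terbium anti-His antibody; 0% = Mcl-1 plus Noxa peptide wells and 100% = peptide-only wells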
GLD-1 RNA inh: GLD-1-TGE RNA interaction inhibition (C. elegans) | Q17339 | purified GLD-1 + fluorescein TGE RNA, fluorescence polarization | inhibition, % at 5.96 µM | 320,000 tested, 0.44% active | AID 2280;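 active = percent inhibition above a per-plate cutoff, the plate mean of test compounds plus 3 SD, cut at about 30% in these data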;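 note: 0% = DMSO wells with GLD-1 and probe and 100% = wells lacking GLD-1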
Target sequence (Q17339 whole entry, looked up): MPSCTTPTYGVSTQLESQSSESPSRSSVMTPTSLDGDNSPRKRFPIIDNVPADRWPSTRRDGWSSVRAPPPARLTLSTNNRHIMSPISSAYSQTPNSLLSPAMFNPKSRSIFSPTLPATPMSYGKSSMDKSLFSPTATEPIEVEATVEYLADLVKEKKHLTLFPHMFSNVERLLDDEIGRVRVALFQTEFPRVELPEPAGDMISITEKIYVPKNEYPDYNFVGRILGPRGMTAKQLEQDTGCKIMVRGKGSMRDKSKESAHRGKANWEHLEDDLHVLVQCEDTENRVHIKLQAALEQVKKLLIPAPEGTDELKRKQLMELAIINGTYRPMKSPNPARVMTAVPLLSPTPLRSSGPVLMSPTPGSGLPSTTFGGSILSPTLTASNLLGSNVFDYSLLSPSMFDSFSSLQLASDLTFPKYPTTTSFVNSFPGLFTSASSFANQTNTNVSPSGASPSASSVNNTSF
Bcl-xL primary: blocks human Bcl-xL binding to Bim BH3 peptide | AID 2129 | Q07817 | 320,000 tested, 0.7% active | GST-Bcl-xL / FITC-Bim BH3 peptide fluorescence polarization | inhibition, % at 10.9 µM;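 active = inhibition above the mean of all tested compounds plus 3 SD, cutoff set per campaign, cut at about 30% in these data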;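 note: 0% = DMSO wells and 100% = unlabeled Bim-BH3 peptide competitor; inhibitors lower millipolarization by displacing the labeled peptide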
Target sequence (Q07817 whole entry, looked up): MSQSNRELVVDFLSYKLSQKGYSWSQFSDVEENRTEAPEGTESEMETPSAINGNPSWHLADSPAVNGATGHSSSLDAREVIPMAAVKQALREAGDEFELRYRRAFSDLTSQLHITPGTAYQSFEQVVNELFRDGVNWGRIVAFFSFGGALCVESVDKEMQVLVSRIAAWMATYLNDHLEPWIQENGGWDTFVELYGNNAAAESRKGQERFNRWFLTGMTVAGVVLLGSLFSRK
Mcl1 Bid PPI: Mcl-1/Bid interaction inhibition. inhibition, % at 21.7 µM. 220,000 tested, 0.97% active. TR-FRET Mcl-1/Bid-Dy647 peptide binding, 1536-well. Q07820;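 active = compounds that cut the binding signal by more than half at the single screening dose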;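 note: His-tagged Mcl-1 with europium anti-His antibody binding Bid BH3 peptide; 0% = Mcl-1 plus peptide wells and 100% = peptide-only wells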
MCL1-BIM inh: inhibitors of human MCL1 binding to BIM-BH3 peptide. Q07820. 320,000 tested, 0.68% active. inhibition, % at 10.9 µM. GST-MCL1 / FITC-Bim-BH3 fluorescence polarization;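 active = inhibition above the mean inhibition of all tested compounds plus 3 SD, set per campaign, cut at about 40% in these data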;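 note: 0% = DMSO wells and 100% = unlabeled Bim-BH3 peptide control; higher means more loss of mP so more displacement of Bim peptide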
Bim-Mcl-1: human Bim-Mcl-1 interaction inhibition. inhibition, % at 10 µM. 190,000 tested, 0.1% active. AID 1009. Bead-based flow cytometry, Bim peptide-Mcl-1 binding; in the data active = inhibition above about 40%;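 note: 0% = no compound tracer wells and 100% = peptide blocker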
* marks the source's active call; other numbers are inactive results. Only some compounds are listed: those with a hit (about 2.3% of all), similar ones and a draw of the others.

`COc1ccc(C2Nc3ccccc3NC3=C2C(=O)CC(C)(C)C3)cc1` (centres undefined) gave GLD-1 RNA inh 7, Bcl-xL primary 5 and MCL1-BIM inh 5.
`CCOc1ccc(NC(=O)CSc2nc(=O)n(Cc3cccnc3)c3c2CCC3)cc1` gave GLD-1 RNA inh -6, Bcl-xL primary 6 and MCL1-BIM inh 8.
CC(C)=CCc1c(O)cc2oc3c(CC=C(C)C)c(O)c(O)c(CC=C(C)C)c3c(=O)c2c1O was read as Mcl1-Noxa inh 60*, GLD-1 RNA inh 10, Bcl-xL primary 2, Mcl1 Bid PPI -51 and MCL1-BIM inh 13.
Screening COc1ccc2c(=O)c3c(=O)n(Cc4ccco4)c(-c4ccco4)nc3oc2c1 returned Mcl1-Noxa inh 70*, GLD-1 RNA inh 5, Bcl-xL primary 22, Mcl1 Bid PPI -3, MCL1-BIM inh 26 and Bim-Mcl-1 0.
O=C(NCc1ccc(Cl)cc1)C1CCCN1C(=O)Nc1ccc(F)cc1 (centres undefined) was read as GLD-1 RNA inh 10, Bcl-xL primary 7 and MCL1-BIM inh -2.
For NS(=O)(=O)c1ccc(CCNC(=O)C(=O)c2c[nH]c3ccccc23)cc1 the results were Mcl1-Noxa inh 7, GLD-1 RNA inh 2, Bcl-xL primary 4, Mcl1 Bid PPI 99*, MCL1-BIM inh 14 and Bim-Mcl-1 -4.
For COc1ccc(N2CCC(CNC(=O)Nc3ccc(C)c(C)c3)C2)cc1 (centres undefined) the results were Mcl1-Noxa inh 101*, GLD-1 RNA inh 2, Bcl-xL primary 11, Mcl1 Bid PPI 3, MCL1-BIM inh 9 and Bim-Mcl-1 -4.
`Clc1cccc(Cl)c1CNc1ccc(N2CCCC2)cc1` gave Mcl1-Noxa inh 67*, GLD-1 RNA inh -6, Bcl-xL primary 9, Mcl1 Bid PPI -71, MCL1-BIM inh 17 and Bim-Mcl-1 16.
Screening CCCCSc1cc(C)nc(N)n1 returned Mcl1-Noxa inh 37, GLD-1 RNA inh -7, Bcl-xL primary 7, Mcl1 Bid PPI 79* and MCL1-BIM inh 10.
For COc1ccc2nc(-c3ccccc3)cc(OC)c2c1 the results were Mcl1-Noxa inh 8, GLD-1 RNA inh 3, Bcl-xL primary 2, Mcl1 Bid PPI 12, MCL1-BIM inh -4 and Bim-Mcl-1 -4.
`CCCOc1ccc(OCCCCNC(C)CC)cc1` (centres undefined) gave Mcl1-Noxa inh 28, GLD-1 RNA inh 6, Bcl-xL primary 10, Mcl1 Bid PPI 60*, MCL1-BIM inh 8 and Bim-Mcl-1 -2.
`O=C1NCCCC2c3c(cc(Br)c(O)c3Br)OC12N1CCOCC1` (centres undefined) gave Mcl1-Noxa inh 62*, GLD-1 RNA inh -1, Bcl-xL primary 4, Mcl1 Bid PPI -22, MCL1-BIM inh -3 and Bim-Mcl-1 -2.
Cc1cc(C)nc(SCc2nnc(SCC(N)=O)n2Cc2ccco2)n1 was read as Mcl1-Noxa inh 8, GLD-1 RNA inh 0, Bcl-xL primary -1, Mcl1 Bid PPI -16, MCL1-BIM inh -7 and Bim-Mcl-1 1.
COc1ccc(-c2cc(-c3ccco3)[nH]c(=O)c2C#N)cc1OC was read as Mcl1-Noxa inh 15, GLD-1 RNA inh 16, Bcl-xL primary 46*, Mcl1 Bid PPI -7 and MCL1-BIM inh 46*.
For Nc1nn2c(-c3ccccc3)cc(=O)[nH]c2c1N=Nc1ccc(Br)cc1 the results were Mcl1-Noxa inh 92*, Mcl1 Bid PPI 36 and Bim-Mcl-1 1.
Screening CC(=O)Nc1nc2n(n1)C(c1ccc(Cl)cc1)C=C(C)N2 (centres undefined) returned Mcl1-Noxa inh 4, GLD-1 RNA inh 3, Bcl-xL primary 8, Mcl1 Bid PPI -27, MCL1-BIM inh 7 and Bim-Mcl-1 -1.
For CCC(C)NCCOCCSc1ccc(Cl)cc1 (centres undefined) the results were Mcl1-Noxa inh 4, GLD-1 RNA inh -1, Bcl-xL primary 5, Mcl1 Bid PPI 52*, MCL1-BIM inh 5 and Bim-Mcl-1 -5.
CCN(CC(=O)Nc1ccc2c(c1)OCCO2)C(=O)CSCC(=O)Nc1ccc(C)cc1 was read as GLD-1 RNA inh -1, Bcl-xL primary -2 and MCL1-BIM inh 3.
CCOc1ccc(C(=O)N2CCC3(CC2)NCCc2[nH]cnc23)cc1OCC was read as GLD-1 RNA inh -4, Bcl-xL primary 1 and MCL1-BIM inh 2.
COc1ccc(OCCOCCN2CCc3ccccc3C2)cc1 was read as Mcl1-Noxa inh 15, GLD-1 RNA inh 2, Bcl-xL primary 2, Mcl1 Bid PPI 62*, MCL1-BIM inh -1 and Bim-Mcl-1 4.
For O=C(Nc1ccccc1Cl)c1sccc1-c1ccccc1 the results were GLD-1 RNA inh -3, Bcl-xL primary 8 and MCL1-BIM inh 5.
`NC(=O)c1[nH]cnc1N` gave GLD-1 RNA inh 8, Bcl-xL primary 4 and MCL1-BIM inh 10.
`O=C1ON=C(c2ccc(Cl)cc2)/C1=C/c1ccc(O)cc1` gave Mcl1-Noxa inh 66*, GLD-1 RNA inh 4, Bcl-xL primary 6, Mcl1 Bid PPI -50, MCL1-BIM inh -1 and Bim-Mcl-1 -6.
`O=C(O)c1ccccc1N/N=C/c1cc(Br)cc(Br)c1O` gave Mcl1-Noxa inh 83*, GLD-1 RNA inh 1, Bcl-xL primary 12, Mcl1 Bid PPI 20 and MCL1-BIM inh 15.
`O=C(CSc1nnc(Cc2ccccc2)n1Cc1ccccc1)NCc1ccco1` gave Mcl1-Noxa inh -7, GLD-1 RNA inh 1, Bcl-xL primary 5, Mcl1 Bid PPI -10, MCL1-BIM inh -8 and Bim-Mcl-1 -4.
`CCOc1ccc2nc(N3C(=O)/C(=C/c4ccc(Cl)cc4)NC3=S)sc2c1` gave Mcl1-Noxa inh 86*, Mcl1 Bid PPI 93* and Bim-Mcl-1 -5.
`Clc1ccc2c(c1)Nc1ccccc1CC2` gave GLD-1 RNA inh 2, Bcl-xL primary 6 and MCL1-BIM inh 0.
For COc1ccc(NC(=O)/C(C#N)=C\c2ccc(Br)o2)cc1 the results were Mcl1-Noxa inh 17, GLD-1 RNA inh 0, Bcl-xL primary 0, Mcl1 Bid PPI -75 and MCL1-BIM inh 15.
Screening COc1ccccc1CCc1nnc(CCC(=O)NCC2CCCO2)o1 (centres undefined) returned GLD-1 RNA inh 3, Bcl-xL primary 7 and MCL1-BIM inh 8.
